BoNT A protease = BoNT A light chain protease inhibition; multiplex microsphere protease substrate cleavage, flow cytometry; inhibition, % at 10 µM; 360,000 compounds, 0.17% hits; note: plate controls were buffer without enzyme for full effect and enzyme alone for no effect
BoNT-F LC inh = blocks Botulinum neurotoxin F light chain protease; inhibition, % at 10 µM; AID 588497; 360,000 compounds, 0.22% hits; Multiplex microsphere protease cleavage assay, flow cytometry; in the data active = inhibition above about 35%, passing the limit was not always enough; inconclusive = no clear call, values can overlap the other calls; note: plate controls were buffer without enzyme for full effect and enzyme alone for no effect
Anthrax LF prot = blocks Bacillus anthracis lethal factor protease. multiplex microsphere protease cleavage assay, LF. 360,000 compounds, 0.12% hits. inhibition, % at 10 µM; note: plate controls were buffer without enzyme for full effect and enzyme alone for no effect
Target sequence (P15917 whole entry, looked up): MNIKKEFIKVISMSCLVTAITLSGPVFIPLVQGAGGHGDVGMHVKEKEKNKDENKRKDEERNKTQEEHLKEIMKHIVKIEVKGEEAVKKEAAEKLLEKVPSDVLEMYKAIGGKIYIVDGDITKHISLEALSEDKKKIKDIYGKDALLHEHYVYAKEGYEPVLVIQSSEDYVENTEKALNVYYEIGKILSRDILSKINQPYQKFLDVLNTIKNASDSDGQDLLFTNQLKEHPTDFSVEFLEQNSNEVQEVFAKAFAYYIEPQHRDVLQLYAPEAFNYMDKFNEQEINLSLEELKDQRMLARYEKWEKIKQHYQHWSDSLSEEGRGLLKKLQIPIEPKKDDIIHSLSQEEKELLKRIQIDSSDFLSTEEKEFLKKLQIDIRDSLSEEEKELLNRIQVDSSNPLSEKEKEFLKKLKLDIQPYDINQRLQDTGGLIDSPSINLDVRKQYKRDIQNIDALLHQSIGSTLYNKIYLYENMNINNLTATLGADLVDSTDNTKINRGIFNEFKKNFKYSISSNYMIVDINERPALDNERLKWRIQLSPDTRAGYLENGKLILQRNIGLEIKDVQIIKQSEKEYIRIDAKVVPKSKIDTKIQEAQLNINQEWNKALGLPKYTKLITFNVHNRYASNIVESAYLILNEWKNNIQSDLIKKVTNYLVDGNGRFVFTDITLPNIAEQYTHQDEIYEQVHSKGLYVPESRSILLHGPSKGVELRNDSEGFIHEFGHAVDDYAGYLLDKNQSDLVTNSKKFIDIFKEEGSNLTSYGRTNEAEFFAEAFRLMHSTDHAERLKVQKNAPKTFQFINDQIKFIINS
Vc quorum ag = inducers of Vibrio cholerae quorum light production without autoinducers; activation, % at 18.7 µM; 350,000 compounds, 0.16% hits; AID 588436; V. cholerae BH1578 lux reporter, luminescence, 6 h; in the data active = activation mostly above about 9.7%, no sharp cut-off; inconclusive = no clear call, values can overlap the other calls; inactive = mostly below about 3.7%
BJeLR viability = BJeLR cell viability loss | inhibition, % (test concentration not listed) | 300,000 compounds, 0.17% hits | BJeLR (HRASV12) viability, CellTiter-Glo ATP luminescence, 48 h; in the data active = inhibition above about 50%; inconclusive = no clear call, values can overlap the other calls
Autofluor counter = counter-screen for toxin protease inhibitors: compound fluorescence | 360,000 compounds, 3.1% hits | fluorescence intensity (concentration not given with the values) | compound autofluorescence counterscreen, microsphere flow cytometry; stronger effect = higher value; in the data active = fluorescence intensity above about 16000; inconclusive = no clear call, values can overlap the other calls
* hit, by the source's call; i = inactive; u = inconclusive; x = no result shown. Shown are actives, neighbours in structure and some others; about 3.7% of the full set was active somewhere. Cut-off read from the data, not from the text of the source, unless noted: active = inhibition above about 30%; inconclusive = no clear call, values can overlap the other calls; inactive = below that.

SMILES	BoNT A protease	BoNT-F LC inh	Anthrax LF prot	Vc quorum ag	BJeLR viability	Autofluor counter
COc1cc2nc(N3CCN(c4cc(C)ccc4C)CC3)nc(N)c2cc1OC	-5.3	10.0	-9.7	-0.4	18.8	5747
O=C(CSc1ncnc2nc[nH]c12)NCCc1ccccc1	-0.6	3.6	-6.9	i	2.8	3124
CC(=O)c1cccc(NC(=O)c2ccc(N(Cc3ccc(C)cc3)S(C)(=O)=O)cc2)c1	-1.9	-1.2	-2.1	-0.2	-1.3	17101*
O=S(=O)(c1ccccc1)c1cnc(-c2cccnc2)nc1-c1ccc(Cl)c(Cl)c1	9.2	10.8	-20.9	i	2.7	17469*
O=C1NC[C@@H](CCCCN2C[C@H](Cc3ccc(O)cc3)N(CCc3ccc(O)cc3)C(=O)C2=O)N(Cc2ccccc2)C1=O	-1.4	1.3	-5.1	x	x	4058
Cc1ccc(S(=O)(=O)NC(=NCC(=O)O)c2ccc(F)cc2)cc1	-4.3	-7.8	-1.4	-0.2	5.8	25722*
CC1CC(CC(C)C(=O)NC(=S)Nc2ccc(S(N)(=O)=O)cc2)C(=O)O1 (stereo not drawn)	0.1	-7.1	-2.2	-0.7	6.7	4153
O=C(CN(Cc1ccco1)C(=O)c1cc(=O)[nH]c2ccccc12)Nc1ccccc1C(F)(F)F	0.1	-0.4	-3.5	-3.0	-13.6	16502*
COc1cccc(N2C(=O)NC(=O)C3(Cc4cc(C)ccc4N(C)C3)C2=O)c1 (stereo not drawn)	-0.2	-8.3	-1.1	i	-3.0	2993
Clc1ccc(-n2c(SCc3nc4ccccc4[nH]3)nnc2-c2ccncc2)cc1	3.8	3.5	1.2	i	0.4	21021*
Cc1ccc(-c2cn3cccnc3n2)cc1NC(=O)c1ccc(Br)o1	-3.0	-6.2	-5.0	i	12.0	17184*
CCOC(=O)c1cc(NC(=O)C2C3CCC(O3)C2C(=O)O)cc(C(=O)OCC)c1 (stereo not drawn)	-1.3	0.5	1.9	i	14.3	23079*
CCOC(=O)c1cnc(SC2CC(=O)N(c3ccccc3)C2=O)nc1N (stereo not drawn)	0.4	7.1	0.1	0.6	4.1	3063
COc1ccc(Nc2nc(OC)nc(N3CCN(c4ccc(OC)cc4)CC3)n2)cc1	-3.7	-11.6	-3.5	-0.4	-1.2	12487
Cc1ccc(SC(C)C(=O)Nc2cccnc2)cc1 (stereo not drawn)	-0.1	-4.9	-3.9	-0.3	-1.6	4304
COC(=O)c1nn(-c2ccc(Oc3ccccc3)cc2)c(=O)cc1O	-2.2	-14.0	0.8	-0.2	2.3	3287
CCOC(=O)N1CCC(n2c(=S)[nH]c3cc(OCC)c(OCC)cc3c2=O)CC1	u	8.8	-5.0	i	-5.4	18805*
O=C(NCCc1ccccc1)c1cc(S(=O)(=O)N2CCCC2)ccc1F	0.7	-4.7	-0.8	i	-8.0	5354
C=CCn1c(O)c(C(C)=NCCN2CCOCC2)c(=O)[nH]c1=O	3.2	2.9	5.0	1.7	4.5	21797*
C=CCSc1cc(C)nc2c(-c3ccc(Cl)cc3)c(C)nn12	0.0	-0.7	-0.8	-0.2	15.2	20069*
CCCSC1=C(C#N)C(c2ccccc2OCC)CC(=O)N1 (stereo not drawn)	-3.4	-7.4	-2.4	6.1	-0.8	23587*
O=C(c1cccn2c(=O)c3cc(Cl)ccc3nc12)N1CCOCC1	u	-0.2	-1.1	0.8	-12.0	23073*
O=C(Nc1ccncc1)Nc1ccc(F)cc1F	1.1	2.4	1.1	-0.1	6.7	23331*
CCC1(c2ccc(F)cc2)NC(=O)N(CC(=O)N2CCN(S(=O)(=O)c3ccc(C)cc3C)CC2)C1=O (stereo not drawn)	0.2	6.2	-3.4	-2.7	x	3733
COCCCNC(=O)c1c(N)n(-c2cccc(S(N)(=O)=O)c2)c2nc3ccccc3nc12	1.1	1.8	3.7	-0.5	-11.1	3151
SMILES	BoNT A protease	BoNT-F LC inh	Anthrax LF prot	Vc quorum ag	BJeLR viability	Autofluor counter
CC1CCCN(C(=O)C2c3ccccc3C(=O)N3CCc4ccccc4C23)C1 (stereo not drawn)	-2.5	-5.1	-0.5	i	6.3	23724*
CC1(C(=O)NS(=O)(=O)c2ccc(Cl)s2)CCN1C(=O)Cc1ccc(-c2ccccc2)cc1 (stereo not drawn)	-0.3	-7.3	-8.3	i	x	4067
Nn1c(SCC(=O)Nc2ccc(F)cc2)nnc1-c1cccnc1	u	14.5	2.4	i	-17.0	19014*
O=C(Cn1cncn1)c1ccccc1Br	3.9	-6.8	27.2	-0.4	-15.5	3816
Cc1ccc(CNCCCn2cnc(C(=O)Nc3ccc(C)c(C)c3)n2)o1	0.0	-6.0	-1.8	-0.7	x	3860
COc1cc(C2C(C#N)=C(N)Oc3c2ccc2ccccc32)ccc1OCC(=O)Nc1ccccc1C (stereo not drawn)	u	-0.4	-1.0	-2.9	5.3	22354*
O=C(Nc1ccc2c(c1)OCO2)N1CCN(C/C=C/c2ccccc2)CC1	-1.5	-4.1	-1.7	-0.2	-1.6	17067*
CC(C)C(=O)N1CCC1(C)C(=O)Nc1ccc(-n2cccc2)cc1 (stereo not drawn)	0.1	-9.3	1.7	-4.5	x	3836
C=CCSc1[nH]c(=O)cc(C)c1C(N)=O	2.2	3.5	-2.0	-0.2	-1.0	19287*
Nn1c(SCC(=O)Nc2ccccc2)nnc1C1CCCCC1	-0.2	-2.7	-0.6	i	-17.4	6704
CCC(=O)Oc1ccc(-c2nc(-c3cccnc3)no2)cc1	-2.6	-3.9	3.8	i	8.0	20402*
CCn1nc([N+](=O)[O-])c(C(C#N)c2nc3cc(C(F)(F)F)ccc3s2)c(Cl)c1=O (stereo not drawn)	2.1	-0.5	-3.3	-0.2	9.7	22515*
CCC(=NCc1cc(OC)cc(OC)c1)c1c(O)n(C)c(=O)n(C)c1=O	u	-2.2	-4.7	i	14.2	24024*
CCOc1ccccc1NC(=O)c1cccc2ccccc12	x	x	x	-0.9	0.6	x
CC(Oc1ccc(Cl)cc1Cl)c1nc(-c2ccc(NC(=O)c3cccnc3)cc2)no1 (stereo not drawn)	0.8	15.0	2.9	i	72.3*	2580
CCOc1ccc(-c2cc(C(=O)N3CCN(C)CC3)c3ccccc3n2)cc1	1.6	1.2	1.2	i	2.2	23119*
CCC(Sc1nc(C)cc(C)n1)C(=O)NC1=NN=C(c2ccc(C)cc2)CS1 (stereo not drawn)	1.5	2.5	-2.9	i	-8.1	10787
CCCc1cc(C(N)=O)c(NC(=O)c2ccoc2C)s1	-8.0	-11.7	-1.3	2.0	-14.0	23003*
O=C(NNC(=S)Nc1ccccc1)c1ccco1	u	-1.7	-2.7	0.3	-4.3	22369*
Cc1ccc(C(=O)NCCNc2ccc(Cl)cc2[N+](=O)[O-])o1	u	-4.3	-2.9	i	2.3	22948*
OC(c1ccccc1)C(NCc1ccccc1)c1ccccc1 (stereo not drawn)	-0.2	-6.9	-1.4	i	x	3898
COc1ccc(OC)c2sc(N(CCCN(C)C)C(=O)c3ccc(S(=O)(=O)N4CCc5ccccc5C4)cc3)nc12	x	x	x	x	89.1*	x
Cn1nccc1C(=O)OCC(=O)Nc1nc(-c2ccccc2)cs1	u	0.6	0.1	-1.8	x	22484*
Cc1cnc(CNC(=O)c2csc([C@@H]3O[C@H](CO)[C@H](O)[C@H](O)[C@H]3O)n2)cn1	0.6	-1.5	-1.1	-0.7	x	3722
CN(C)c1ccc(N=Cc2ccco2)cc1	7.7	-23.3	-10.4	-0.2	x	20149*
OC(c1ccco1)c1nc(-c2cccs2)cs1 (stereo not drawn)	0.4	-11.7	-6.3	-0.3	x	3413

Source: PubChem BioAssay
